According to PubChem BioAssay AID1159580 (chemical genetic matrix, 2015):
Several values for one entry are separate records, joined by “and”; a condition that tells them apart may be missing. Identical values can stand only once. In all, about 5,500 compounds went through this assay and about 2,000 (36%) were called active. About 18% were inconclusive and are not listed. The list shows a part of the results. A number with no mark means an inactive call. Rule as the data show it: active = normalized growth mostly below about 0.91 (no sharp cut-off); inconclusive = no clear call, values can overlap the other calls; inactive = mostly above about 0.92.

Assay: chemical genetic growth profiling, strain panel (AID 1159580);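 also: tested at 20 µM; growth read once vehicle control cultures reached saturation at 30 °C; 1 = growth at the plate median or of vehicle wells; lower values mean less growth of the strain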
Conditions: S. cerevisiae deletion strains, growth OD

ClC1=C(Cl)C2(Cl)C3C4C=CC(C4)C3C1(Cl)C2(Cl)Cl (configuration not stated)
normalized growth (locus YAL013W, strain DEP1, hits give low values): 0.989
normalized growth (locus YAL021C, strain ccr4, hits give low values): 0.987
normalized growth (locus YAL026C, strain drs2, hits give low values): 0.993
normalized growth (locus YAL030W, strain snc1, hits give low values): 1
normalized growth (locus YBL061C, strain skt5, hits give low values): 1.01
normalized growth (locus YBR009C, strain hhf1, hits give low values): 0.992
normalized growth (locus YBR021W, strain FUR4, hits give low values): 1
normalized growth (locus YBR023C, strain chs3, hits give low values): 0.997
normalized growth (locus YBR171W, strain sec66, hits give low values): 0.988
normalized growth (locus YBR229C, strain ROT2, hits give low values): 0.997
normalized growth (locus YBR231C, strain swc5, hits give low values): 1
normalized growth (locus YBR279W, strain paf1, hits give low values): 1.01
normalized growth (locus YCL011C, strain gbp2, hits give low values): 0.999
normalized growth (locus YCL016C, strain dcc1, hits give low values): 0.999
normalized growth (locus YCL029C, strain bik1, hits give low values): 0.972
normalized growth (locus YCL061C, strain MRC1, hits give low values): 0.993
normalized growth (locus YCL069W, strain vba3, hits give low values): 0.997
normalized growth (locus YCR088W, strain abp1, hits give low values): 0.991
normalized growth (locus YDL005C, strain med2, hits give low values): 0.999
normalized growth (locus YDL035C, strain GPR1, hits give low values): 0.949
normalized growth (locus YDL040C, strain nat1, hits give low values): 0.998
normalized growth (locus YDL074C, strain BRE1, hits give low values): 0.969
normalized growth (locus YDL101C, strain DUN1, hits give low values): 0.993
normalized growth (locus YDL134C, strain PPH21, hits give low values): 0.992
normalized growth (locus YDL185W, strain tfp1, hits give low values): 1
normalized growth (locus YDL192W, strain arf1, hits give low values): 0.997
normalized growth (locus YDR001C, strain nth1, hits give low values): 0.996
normalized growth (locus YDR069C, strain doa4, hits give low values): 0.99
normalized growth (locus YDR101C, strain arx1, hits give low values): 1
normalized growth (locus YDR137W, strain rgp1, hits give low values): 0.956
normalized growth (locus YDR150W, strain NUM1, hits give low values): 1
normalized growth (locus YDR159W, strain sac3, hits give low values): 0.901
normalized growth (locus YDR162C, strain NBP2, hits give low values): 1
normalized growth (locus YDR195W, strain ref2): 0.955
normalized growth (locus YDR297W, strain sur2, hits give low values): 1
normalized growth (locus YDR318W, strain mcm21, hits give low values): 0.981
normalized growth (locus YDR334W, strain swr1, hits give low values): 0.993
normalized growth (locus YDR335W, strain msn5, hits give low values): 1
normalized growth (locus YDR388W, hits give low values): 0.985
normalized growth (locus YDR392W, strain spt3, hits give low values): 1
normalized growth (locus YDR502C, strain sam2, hits give low values): 0.994
normalized growth (locus YEL003W, strain gim4, hits give low values): 1
normalized growth (locus YEL037C, strain rad23, hits give low values): 1
normalized growth (locus YEL061C, strain CIN8 (second series), hits give low values): 1
normalized growth (locus YEL061C, strain CIN8, hits give low values): 1
normalized growth (locus YER015W, strain faa2, hits give low values): 1
normalized growth (locus YER016W, strain bim1, hits give low values): 0.994
normalized growth (locus YER110C, hits give low values): 0.99
normalized growth (locus YER111C, strain swi4, hits give low values): 1
normalized growth (locus YER155C, strain BEM2 (second series), hits give low values): 0.998
normalized growth (locus YER155C, strain BEM2, hits give low values): 0.978
normalized growth (locus YER167W, strain BCK2, hits give low values): 0.977
normalized growth (locus YFR010W, strain ubp6, hits give low values): 0.988
normalized growth (locus YGL078C, strain dbp3, hits give low values): 1
normalized growth (locus YGL086W, strain mad1, hits give low values): 0.967
normalized growth (locus YGL167C, strain pmr1, hits give low values): 0.983
normalized growth (locus YGL173C, strain kem1, hits give low values): 0.992
normalized growth (locus YGL227W, strain vid30, hits give low values): 0.996
normalized growth (locus YGL240W, strain doc1, hits give low values): 0.981
normalized growth (locus YGL248W, strain PDE1, hits give low values): 0.997
normalized growth (locus YGL253W, strain hxk2, hits give low values): 0.983
normalized growth (locus YGR078C, strain PAC10, hits give low values): 1.01
normalized growth (locus YGR135W, strain pre9, hits give low values): 0.982
normalized growth (locus YGR229C, strain SMI1, hits give low values): 0.952
normalized growth (locus YGR252W, strain gcn5, hits give low values): 0.961
normalized growth (locus YHR013C, strain ard1, hits give low values): 1.08
normalized growth (locus YHR027C, strain rpn1, hits give low values): 0.988
normalized growth (locus YHR030C, strain SLT2, hits give low values): 1 and 0.976
normalized growth (locus YHR079C, strain IRE1 (second series), hits give low values): 0.983
normalized growth (locus YHR079C, strain IRE1, hits give low values): 0.979
normalized growth (locus YHR094C, strain hxt1, hits give low values): 1
normalized growth (locus YHR129C, strain ARP1, hits give low values): 1
normalized growth (locus YHR142W, strain chs7, hits give low values): 1.01
normalized growth (locus YHR200W, strain rpn10, hits give low values): 0.99
normalized growth (locus YIL066C, strain RNR3, hits give low values): 0.941
normalized growth (locus YIL073C, strain SPO22, hits give low values): 0.874
normalized growth (locus YIL125W, strain kgd1, hits give low values): 1
normalized growth (locus YIR030C, strain dcg1, hits give low values): 0.991
normalized growth (locus YJL092W, strain hpr5, hits give low values): 0.992
normalized growth (locus YJL095W, strain BCK1 (second series), hits give low values): 0.994
normalized growth (locus YJL095W, strain BCK1, hits give low values): 1.01 and 1.03
normalized growth (locus YJL115W, strain asf1, hits give low values): 0.989
normalized growth (locus YJL129C, strain trk1, hits give low values): 0.85 (active)
normalized growth (locus YJL134W, strain LCB3, hits give low values): 0.999
normalized growth (locus YJL154C, strain vps35, hits give low values): 0.992
normalized growth (locus YJL164C, strain tpk1, hits give low values): 0.981
normalized growth (locus YJL166W, strain qcr8, hits give low values): 0.99
normalized growth (locus YJL168C, strain set2, hits give low values): 0.991
normalized growth (locus YJL187C, strain SWE1 (second series), hits give low values): 1
normalized growth (locus YJL187C, strain SWE1, hits give low values): 1.01
normalized growth (locus YJR043C, strain POL32, hits give low values): 0.981
normalized growth (locus YJR066W, strain TOR1, hits give low values): 0.975
